# Source: PubChem BioAssay (NCI)
# Where “and” joins values, the source holds several entries; their conditions need not be identical. Identical values can stand only once. Compounds without any hit were thinned out: in the full panel of roughly 83,000, 20% have a hit.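 Cells were grown in 96-well plates and exposed to the test compound at a single concentration for 48 hours; results are reported as percent growth, with values below 10 considered active.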 Where a structure was tested more than once in an assay, its records may differ in their call. Calls of active or inactive are those of the source.
# Legend:
# Assay in all cases: NCI-60 one-dose screen, 48 h (100 = growth as untreated, 0 = no growth, -100 = all killed)
# T-47D breast = system: T-47D breast
# BT-549 breast = system: BT-549 breast
# MDA-MB-435 melanoma = system: MDA-MB-435 melanoma
# SW-620 colon = system: SW-620 colon
# MCF7 breast = system: MCF7 breast
# HCT-116 colon = system: HCT-116 colon
# HCC-2998 colon = system: HCC-2998 colon
# KM12 colon = system: KM12 colon
smiles,measurement,setting,value
COc1cc2c(c(OC)c1OC)-c1ccc(OC)c(=O)cc1[C@@H](NC(C)=O)CC2,growth,T-47D breast; 10 µM unless noted,69.8% (inactive) and 49.2% (inactive) and 70.5% (inactive)
same,growth,BT-549 breast; 10 µM unless noted,4.27% (active) and -10% (active) and -7.06% (active)
same,growth,MDA-MB-435 melanoma; 10 µM unless noted,-49.9% (active) and -0.781% (active) and -50.8% (active)
same,growth,SW-620 colon; 10 µM unless noted,23.7% (inactive) and 18.3% (inactive) and 26.4% (inactive)
same,growth,MCF7 breast; 10 µM unless noted,15.1% (inactive) and 15.6% (inactive) and 11.7% (inactive)
same,growth,HCT-116 colon; 10 µM unless noted,1.53% (active) and 0.462% (active) and 0.179% (active)
same,growth,HCC-2998 colon; 10 µM unless noted,3.25% (active) and 13.4% (inactive) and -59% (active)
same,growth,KM12 colon; 10 µM unless noted,-6.61% (active) and 2.96% (active) and -29.9% (active)
CNC(=O)c1cc(Oc2ccc(CC(=O)Nc3cc(C(C)(C)C)nn3C)cc2)ccn1,growth,T-47D breast; 1 µM,57.4% (inactive)
same,growth,T-47D breast; 10 µM,44.7% (inactive)
same,growth,T-47D breast; 30 µM,51.7% (inactive)
same,growth,BT-549 breast; 1 µM,72.6% (inactive)
same,growth,BT-549 breast; 10 µM,82.4% (inactive)
same,growth,BT-549 breast; 30 µM,81% (inactive)
same,growth,MDA-MB-435 melanoma; 1 µM,78.1% (inactive)
same,growth,MDA-MB-435 melanoma; 10 µM,61.8% (inactive)
same,growth,MDA-MB-435 melanoma; 30 µM,67.9% (inactive)
same,growth,SW-620 colon; 1 µM,106% (inactive)
same,growth,SW-620 colon; 10 µM,87.2% (inactive)
same,growth,SW-620 colon; 30 µM,97.8% (inactive)
same,growth,MCF7 breast; 1 µM,61.4% (inactive)
same,growth,MCF7 breast; 10 µM,53.5% (inactive)
same,growth,MCF7 breast; 30 µM,44.4% (inactive)
same,growth,HCT-116 colon; 1 µM,65% (inactive)
same,growth,HCT-116 colon; 10 µM,33.9% (inactive)
same,growth,HCT-116 colon; 30 µM,47.4% (inactive)
same,growth,HCC-2998 colon; 1 µM,107% (inactive)
same,growth,HCC-2998 colon; 10 µM,75.3% (inactive)
same,growth,HCC-2998 colon; 30 µM,101% (inactive)
same,growth,KM12 colon; 1 µM,88.4% (inactive)
same,growth,KM12 colon; 10 µM,58.5% (inactive)
same,growth,KM12 colon; 30 µM,64.6% (inactive)
CCOC(=O)c1sc(N)nc1-c1ccccc1,growth,T-47D breast; 10 µM unless noted,94.4% (inactive)
same,growth,BT-549 breast; 10 µM unless noted,99.9% (inactive)
same,growth,MDA-MB-435 melanoma; 10 µM unless noted,103% (inactive)
same,growth,SW-620 colon; 10 µM unless noted,109% (inactive)
same,growth,MCF7 breast; 10 µM unless noted,100% (inactive)
same,growth,HCT-116 colon; 10 µM unless noted,96.7% (inactive)
same,growth,HCC-2998 colon; 10 µM unless noted,102% (inactive)
same,growth,KM12 colon; 10 µM unless noted,106% (inactive)
Cc1ccc(NCSc2ccc(Cl)cc2)cc1,growth,T-47D breast; 10 µM unless noted,74.3% (inactive) and 62.4% (inactive)
same,growth,BT-549 breast; 10 µM unless noted,44.9% (inactive) and 66% (inactive)
same,growth,MDA-MB-435 melanoma; 10 µM unless noted,63.8% (inactive) and 65.7% (inactive)
same,growth,SW-620 colon; 10 µM unless noted,86.2% (inactive) and 96.6% (inactive)
same,growth,MCF7 breast; 10 µM unless noted,86.9% (inactive) and 80.7% (inactive)
same,growth,HCT-116 colon; 10 µM unless noted,85% (inactive) and 91% (inactive)
same,growth,HCC-2998 colon; 10 µM unless noted,92.4% (inactive) and 94.9% (inactive)
same,growth,KM12 colon; 10 µM unless noted,61.4% (inactive) and 66.5% (inactive)
CC1=C(/C=C/C(C)=C/C=C/C(C)=C/C=N/NC(=S)NC(=S)N/N=C/C=C(C)/C=C/C=C(C)/C=C/C2=C(C)CCCC2(C)C)C(C)(C)CCC1,growth,T-47D breast; 10 µM unless noted,-5.98% (active)
same,growth,BT-549 breast; 10 µM unless noted,-24.7% (active) and 5.7% (active)
same,growth,MDA-MB-435 melanoma; 10 µM unless noted,-47.1% (active) and -61.9% (active)
same,growth,SW-620 colon; 10 µM unless noted,-73.9% (active) and -83.4% (active)
same,growth,MCF7 breast; 10 µM unless noted,16.8% (inactive) and 9.28% (active)
same,growth,HCT-116 colon; 10 µM unless noted,6.1% (active) and -84% (active)
same,growth,HCC-2998 colon; 10 µM unless noted,57.1% (inactive) and 12.3% (inactive)
same,growth,KM12 colon; 10 µM unless noted,-8.44% (active) and -50.7% (active)
CC1(C)[C@@H](OC(=O)CCC(=O)O)CC[C@]2(C)[C@H]3C(=O)C=C4[C@@H]5C[C@@](C)(C(=O)O)CC[C@]5(C)CC[C@@]4(C)[C@]3(C)CC[C@@H]12,growth,T-47D breast; 10 µM unless noted,90.6% (inactive) and 2.63% (active)
same,growth,BT-549 breast; 10 µM unless noted,99.7% (inactive) and -32.4% (active)
same,growth,MDA-MB-435 melanoma; 10 µM unless noted,98.8% (inactive) and -47.7% (active)
same,growth,SW-620 colon; 10 µM unless noted,109% (inactive) and -37.2% (active)
same,growth,MCF7 breast; 10 µM unless noted,91.2% (inactive) and 6.18% (active)
same,growth,HCT-116 colon; 10 µM unless noted,95.4% (inactive) and -58.8% (active)
same,growth,HCC-2998 colon; 10 µM unless noted,103% (inactive) and -71.7% (active)
same,growth,KM12 colon; 10 µM unless noted,97% (inactive) and -73.1% (active)
CN1CCN(CCC=C2c3ccccc3Sc3ccc(S(=O)(=O)N(C)C)cc32)CC1,growth,T-47D breast; 10 µM unless noted,77.4% (inactive)
same,growth,BT-549 breast; 10 µM unless noted,67.9% (inactive) and 70% (inactive)
same,growth,MDA-MB-435 melanoma; 10 µM unless noted,12.8% (inactive) and 6.78% (active)
same,growth,SW-620 colon; 10 µM unless noted,76.9% (inactive) and 74.2% (inactive)
same,growth,MCF7 breast; 10 µM unless noted,41.2% (inactive) and 71.9% (inactive)
same,growth,HCT-116 colon; 10 µM unless noted,39.5% (inactive) and 45.1% (inactive)
same,growth,HCC-2998 colon; 10 µM unless noted,13.9% (inactive) and 14.4% (inactive)
same,growth,KM12 colon; 10 µM unless noted,68.7% (inactive) and 73.4% (inactive)
CC(C)(O)Cn1cc(-c2ccc3nc(OC4CC4)ccc3c2)c2c(N)ncnc21,growth,T-47D breast; 10 µM unless noted,47.6% (inactive) and 5.84% (active)
same,growth,BT-549 breast; 10 µM unless noted,84.7% (inactive) and 66.4% (inactive)
same,growth,MDA-MB-435 melanoma; 10 µM unless noted,93.7% (inactive) and 61% (inactive)
same,growth,SW-620 colon; 10 µM unless noted,97.4% (inactive) and 63.8% (inactive)
same,growth,MCF7 breast; 10 µM unless noted,69.6% (inactive) and 39.6% (inactive)
same,growth,HCT-116 colon; 10 µM unless noted,70.3% (inactive) and 52.4% (inactive)
same,growth,HCC-2998 colon; 10 µM unless noted,99.7% (inactive) and 89.4% (inactive)
same,growth,KM12 colon; 10 µM unless noted,84.1% (inactive) and 56.8% (inactive)
CCOc1ccc2c(S(=O)(=O)O)cccc2c1[N+](=O)[O-],growth,T-47D breast; 10 µM unless noted,114% (inactive) and 111% (inactive)
same,growth,BT-549 breast; 10 µM unless noted,119% (inactive) and 103% (inactive)
same,growth,MDA-MB-435 melanoma; 10 µM unless noted,108% (inactive) and 106% (inactive)
same,growth,SW-620 colon; 10 µM unless noted,107% (inactive) and 98.2% (inactive)
same,growth,MCF7 breast; 10 µM unless noted,107% (inactive) and 104% (inactive)
same,growth,HCT-116 colon; 10 µM unless noted,101% (inactive)
same,growth,HCC-2998 colon; 10 µM unless noted,109% (inactive)
same,growth,KM12 colon; 10 µM unless noted,98.1% (inactive) and 103% (inactive)
